Rows were chosen to be rich in hits. Some 3.5% of all compounds tested hit in one or more screens of this group.
FBW7 act: FBW7 E3 ligase activators, primary screen, biochemical, AlphaScreen, human. 650,000 compounds, 0.13% hits. normalized activity (activation), % at 26.1 µM. AlphaScreen FBW7–phospho-cyclin E peptide binding, activator screen. AID 1259310, 2017. F-box/WD repeat-containing protein 7 (Homo sapiens), Q969H0; in the data active = normalized activity above about 1.9%;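 note: purified mutant Fbw7 with reduced substrate affinity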
Target sequence (Q969H0 whole entry, looked up): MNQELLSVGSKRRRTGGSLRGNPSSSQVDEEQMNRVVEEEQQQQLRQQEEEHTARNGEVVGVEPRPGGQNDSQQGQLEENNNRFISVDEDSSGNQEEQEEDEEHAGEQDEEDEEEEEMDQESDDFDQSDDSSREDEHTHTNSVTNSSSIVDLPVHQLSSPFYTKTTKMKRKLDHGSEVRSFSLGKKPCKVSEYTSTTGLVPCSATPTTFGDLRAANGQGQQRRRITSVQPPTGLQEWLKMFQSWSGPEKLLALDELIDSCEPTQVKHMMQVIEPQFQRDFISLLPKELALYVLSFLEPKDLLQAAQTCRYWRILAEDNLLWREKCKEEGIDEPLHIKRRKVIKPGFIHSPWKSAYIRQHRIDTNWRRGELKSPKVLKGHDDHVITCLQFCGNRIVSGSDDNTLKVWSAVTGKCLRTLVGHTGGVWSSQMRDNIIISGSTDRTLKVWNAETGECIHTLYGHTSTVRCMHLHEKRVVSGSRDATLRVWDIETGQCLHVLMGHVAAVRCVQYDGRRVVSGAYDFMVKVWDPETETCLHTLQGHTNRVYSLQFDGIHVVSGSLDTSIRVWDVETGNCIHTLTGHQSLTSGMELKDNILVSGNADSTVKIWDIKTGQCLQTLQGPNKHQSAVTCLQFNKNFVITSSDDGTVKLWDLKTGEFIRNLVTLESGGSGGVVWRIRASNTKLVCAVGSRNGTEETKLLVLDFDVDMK
TEAD-YAP block: TEAD-YAP interaction inhibition, primary screen, TEAD-YAP interaction inhibitor project, luminescence, HEK-TIYL cells | TEAD-Gal4/YAP UAS-luciferase luminescence | inhibition, % at 9.12 µM | 640,000 compounds, 1.4% hits | AID 1259422, 2018; in the data active = inhibition above about 32%
GPR151 ag: activators of human GPR151, primary screen, cell-based, PathHunter beta-arrestin, luminescence; G-protein coupled receptor 151 (Homo sapiens), Q8TDV0; 650,000 compounds, 1% hits; activation, % at 11.2 µM; PathHunter beta-arrestin GPR151 cells; in the data active = activation above about 4.9%
MITF primary: MITF inhibitors, primary screen, biochemical, AlphaScreen, human | AlphaScreen MITF homodimerization, bead proximity signal | Microphthalmia-associated transcription factor (Homo sapiens), O75030 | 650,000 compounds, 0.91% hits | inhibition, % at 2.6 µM; in the data active = inhibition above about 50%
MITF inh conf: MITF inhibitors, retest of hits, confirmation, biochemical, AlphaScreen, triplicate | AlphaScreen MITF homodimerization, biotin/His-MITF beads | inhibition, % at 2.6 µM | shares compounds with MITF primary | 4,700 compounds, 16% hits;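 active = inhibition above a cutoff derived from the DMSO control wells, cut at about 28% in these data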;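 note: inhibitors lower the bead chemiluminescence by keeping MITF from dimerizing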
AlphaScreen DR: AlphaScreen optical interference compounds, dose response, counter-screen, biochemical, HTS. 480 compounds, 6% hits. IC50, µM. AlphaScreen optical interference counterscreen, cell-free. shares compounds with MITF primary; call rule not given here
AS interf ctr: AlphaScreen optical interference compounds, counter-screen for MITF inhibitor project, biochemical, triplicate. shares compounds with MITF primary. LysRS AlphaScreen counterscreen, signal interference. inhibition, % at 2.6 µM. 4,700 compounds, 7.6% hits. AID 1259376, 2018;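 active = inhibition above a cutoff derived from the DMSO control wells, cut at about 30% in these data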
Numbers stand for hits; n = inactive; x = not tested or not shown.

SMILES | FBW7 act | TEAD-YAP block | GPR151 ag | MITF primary | MITF inh conf | AS interf ctr | others
CN(C)C(=O)/C(=C/c1ccc([N+](=O)[O-])cc1)NC(=O)c1ccccc1 | n | n | n | n | x | x
COc1ccc2c3c(cccc13)C(=O)N(O)C2=O | n | n | n | n | x | x
O=C(O)Cc1ccc(NC2CC(=O)N(c3ccccc3F)C2=O)cc1 (stereo unspecified) | n | n | n | n | x | x
COc1cccc(CN2CCN(Cc3ccco3)CC2)c1OC | n | n | n | n | x | x
CC(=O)Nc1ccc(N(C)C(C)=O)cc1 | n | n | n | n | x | x
CCC(C)CNC(=O)C1CCN(C2CCN(Cc3cccc(C)n3)CC2)CC1 (stereo unspecified) | n | n | n | n | x | x
Fc1ccccc1C1CCN(Cc2ccncc2)CC1 | n | n | n | 70 | n | n
CN(NC(=O)CN1CCOCC1)c1ccccc1 | n | n | n | 51 | n | n
COc1ccccc1CN1CCNC(=O)C1CC(=O)NCCc1cccc(C)n1 (stereo unspecified) | n | n | n | n | x | x
COc1cc(/C=N/NC(=O)COc2cccc(C)c2)cc(OC)c1O | n | n | n | n | x | x
CN(C)/C(N)=N/C(N)=Nc1ccccc1 | n | n | n | n | x | x
O=C(Nc1ccc(F)cc1F)C1CC2CCCN2C12C(=O)Nc1ccccc12 (stereo unspecified) | n | n | n | n | x | x
O=[N+]([O-])c1cccc(CN2CCN(S(=O)(=O)c3ccc(F)cc3)CC2)c1 | n | n | n | 57 | n | n
COc1ccc(/C=C2/C(=O)NC(=O)N(Cc3ccccc3)C2=O)cc1OC | n | n | n | n | x | x
O=C1c2ccc([N+](=O)[O-])cc2C(=O)N1c1cc(Br)c(O)c(Br)c1 | n | n | n | 68.7 | 75.4 | n | AlphaScreen DR=n
O=C(O)c1cc(S(=O)(=O)Nc2ccc(-n3cnnn3)cc2)ccc1O | n | n | n | 53 | 41 | n | AlphaScreen DR=n
COc1ccc(/C=C2/SC(=Nc3ccc(O)cc3)NC2=O)c(OC)c1OC | n | n | n | n | x | x
COc1cccc(C(=O)N2CCN(Cc3ccccc3[N+](=O)[O-])CC2)c1 | n | n | n | n | x | x
CC(C(=O)N1CCN(Cc2ccccc2)CC1)N(c1ccc(Cl)cc1)S(C)(=O)=O (stereo unspecified) | n | n | n | 83 | n | n
Cc1cc(C)nc(SCc2cc(=O)c(OC(=O)C3(c4ccc(Cl)cc4)CCCC3)co2)n1 | n | n | n | 102 | n | n
O=C(Cc1ccc([N+](=O)[O-])cc1)Nc1ccc2c(c1)oc1ccccc12 | n | n | n | n | x | x
Cc1ccc2nc3ccc(N4CCCC4)nn3c(=O)c2c1 | n | n | n | n | x | x
COc1cccc(CN2CCCC(C)C2)c1O (stereo unspecified) | n | n | n | n | x | x
O=C(CC(NCc1ccccn1)C(=O)O)Nc1ccc(Oc2ccccc2)cc1 (stereo unspecified) | n | n | n | 90 | 95 | 100
CCOC(=O)C1CCCN(Cc2ccc(Br)cc2)C1 (stereo unspecified) | n | n | n | 57 | n | n
SMILES | FBW7 act | TEAD-YAP block | GPR151 ag | MITF primary | MITF inh conf | AS interf ctr | others
COc1cc(/C=N/N=C2\NC(=O)C(CC(=O)O)S2)ccc1OCc1ccc(C)cc1 (stereo unspecified) | n | n | n | 66 | 45 | n | AlphaScreen DR=n
COCCCNc1ncnc2sc(C)c(C)c12 | n | n | n | 68 | n | n
CN1C(=O)/C(=C2\SC(=Nc3ccc(F)cc3)NC2=O)c2cc(Br)ccc21 | n | n | n | 51 | n | n
Cc1cc(Cl)cc(Cl)c1OCCOCCNCCN | n | n | n | 65 | n | n
CS(=O)(=O)N(CC(=O)Nc1c(F)cccc1F)c1ccc(Oc2ccccc2)cc1 | n | n | n | 60 | n | n
CCOc1ccc(N2C(=O)NC(=O)/C(=C\c3ccc(OC)c(OC)c3)C2=O)cc1 | n | n | n | n | x | x
CC1=C(C#N)C(c2cc3c(cc2[N+](=O)[O-])OCO3)C2=C(CCCC2=O)N1 (stereo unspecified) | n | n | n | 60 | 80 | n | AlphaScreen DR=n
Cc1cc(C)c[n+](-c2[nH]c(=O)sc2/C=N/NC(N)=S)c1 | n | n | n | n | x | x
CCN(CC)CCN1CCN(c2ccnc3c(-c4cncnc4)cnn23)CC1 | n | n | n | n | x | x
CCc1ccccc1NC(=O)/C(C#N)=C\c1cc(C)n(-c2cccnc2)c1C | n | n | n | n | x | x
COc1cc(CNc2ccccc2)cc2c1OCO2 | n | n | n | 62 | n | n
O=C(/C=C/c1ccc(-c2ccc(F)cc2)o1)c1ccco1 | n | n | n | 58 | 77 | 40
Cn1c(Nc2cc(NC3CCN(Cc4ccccc4)CC3)ncn2)nc2ccccc21 | n | n | n | n | x | x
COCCN(C(=O)Cc1cccs1)C(C(=O)NCc1ccc(OC)cc1)c1ccco1 (stereo unspecified) | n | n | n | n | x | x
CCc1nnc(NC(=O)c2ccccc2C)s1 | n | n | n | n | x | x
COc1cccc(NC(=S)N(CCCN2CCC(C)CC2)Cc2cccs2)c1 | n | n | n | 79 | n | n
COc1cc(CN2CCN(Cc3ccccc3)CC2)cc(OC)c1O | n | n | n | 79.2 | n | n
Cc1ccccc1Nc1nc(N)nc(COC(=O)c2ccc(F)cc2)n1 | n | n | n | n | x | x
CC1CC(=O)N(c2ccc(N3CCCCCC3)c([N+](=O)[O-])c2)C1=O (stereo unspecified) | n | n | n | n | x | x
COc1cc(/C=N/O)cc(OC)c1OC | n | n | n | n | x | x
O=C(Cc1ccccc1)N1CCC(N2CCN(c3ccccc3)CC2)CC1 | n | n | n | 55 | n | n
O=C(O)c1cc(-n2cccc2)ccc1Cl | n | n | n | 79 | 64 | n | AlphaScreen DR=n
Cc1cc(OCCCN2CCNCC2)cc(C(C)C)c1 | n | n | n | n | x | x
Cc1ccc(-n2nnnc2-c2ccc(Br)cc2)cc1 | n | n | n | n | x | x
Cc1ccccc1CN1CCN(Cc2ccccc2C(F)(F)F)CC1 | n | n | n | 80 | n | n
COc1cc(OC)c(OC)cc1CN1CCN(Cc2cccn2C)CC1 | n | n | n | 63 | n | n
C(=N\Nc1nnnn1-c1cccc2ccccc12)/c1ccncc1 | n | n | n | n | x | x

Assay outcomes as filed in PubChem BioAssay.
